The record followed here is PubChem BioAssay (NCI).

Compounds without any hit were thinned out: in the full panel of roughly 79,000, 15% have a hit. Values without a mark were called inactive. Activity calls are given as the source filed them. Cut-off read from the data, not from the text of the source: active = growth inhibition above about 70%; inactive = the rest.

Assay [1] in a line: NCI Yeast Anticancer Drug Screen. Data for the rad50 strain (AID 155).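 Note: 0% = growth of vehicle-only cultures of the same strain.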 Particulars: S. cerevisiae rad50 strain growth inhibition; at 50.0 µM; active compounds read high. The method in brief:
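Relative growth inhibition (compound vs vehicle) was measured in yeast with a defined repair-gene alteration.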

Assay [2] can be described thus: NCI Yeast Anticancer Drug Screen. Data for the mec2-1 strain (AID 157). Particulars: S. cerevisiae mec2-1 strain, at 50.0 µM, active compounds read high. An outline of the steps:
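Yeast mec2-1 mutant treated with compound. Readout: growth inhibition vs vehicle controls.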

Assay [3] in a line: NCI Yeast Anticancer Drug Screen. Data for the sgs1 mgt1 strain (AID 161).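 Note: 0% = growth of cultures given vehicle only.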 Particulars: S. cerevisiae sgs1 mgt1 strain, at 50.0 µM, active compounds read high. The method in brief:
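Read-out: growth inhibition vs vehicle controls. Cells: mutant yeast strain deficient in DNA damage repair.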

Assay [4] is described as follows: NCI Yeast Anticancer Drug Screen. Data for the cln2 rad14 strain (AID 165).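 Note: 0% = growth equal to vehicle treated cultures.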 Particulars: S. cerevisiae cln2 rad14 strain, at 50.0 µM, active compounds read high. The method in brief: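 cln2 rad14 yeast strain; compound exposure; growth inhibition read vs vehicle controls.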
Assay [5] can be described thus: NCI Yeast Anticancer Drug Screen. Data for the bub3 strain (AID 167). Particulars: S. cerevisiae bub3 mutant strain, at 50.0 µM, active compounds read high. An outline of the steps:
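Screening used yeast with an engineered genetic alteration affecting cell cycle control. Compound-exposed cultures were compared with vehicle cultures, and reduced growth was taken as inhibition.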

The nature of assay [6]: NCI Yeast Anticancer Drug Screen. Data for the mlh1 rad18 strain (AID 175). Particulars: S. cerevisiae mlh1 rad18 strain growth inhibition; at 50.0 µM; active compounds read high. The method in brief:
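Yeast w/ defined DNA-repair lesions; compound exposure; growth vs vehicle controls → % inhibition.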

With `O=C(COc1ccccc1)Nc1cccc(C(=O)O)c1`, the growth inhibition in assay [1] is 1.2%; in assay [2] it was 13.5%; in assay [3], 21.9%; in assay [4], 0.9%; in assay [5] it was 36.6%; in assay [6], 32.2%.

In the case of `C/C(=N/NC(N)=S)c1ccc[nH]1`, the growth inhibition in assay [1] is -18.1%; in assay [2], -14.2%; in assay [3], -3.75%; in assay [4], 20.9%; in assay [5], -39%; in assay [6], -10.4%.

On to `CCN(c1ccccc1)S(=O)(=O)c1ccc(Oc2ccccc2)c(N)c1`, for which the growth inhibition in assay [1] was 27.2%; in assay [2] it was -18.9%; in assay [3], 16.9%; in assay [4] it was 12.5%; in assay [5] it was 36.5%; in assay [6], -10.8%.

Regarding `C=C(C)CS(=O)(=O)O`, the growth inhibition is -0.15% in assay [1]; 3.45% in assay [2]; 1.85% in assay [3]; -13.1% in assay [4]; 3.35% in assay [5]; 1.65% in assay [6].

With `Cc1ccc(OCC(=O)O)cc1C`, the growth inhibition in assay [1] was -5.75%; in assay [2], -24.2%; in assay [3], -14.7%; in assay [4], 0.25%; in assay [5], -11.8%; in assay [6] it was -11.2%.

On to `Cc1cccn2c(C)nnc12`, for which the growth inhibition in assay [1] was 3.4%; in assay [2] it was 25.7%; in assay [3], -1.35%; in assay [4], 17.6%; in assay [5], 28.1%; in assay [6] it was 12.7%.

Consider `CC(=O)Nc1c(C)ncn(-c2ccccc2)c1=O`, for which the growth inhibition in assay [1] is -36.9%; in assay [2], -19.9%; in assay [3] it was -2.95%; in assay [4], -28.4%; in assay [5], -2.75%; in assay [6], -11.2%.

In the case of `CCCCN(CCCC)CC(O)c1cc2ccc(Cl)cc2nc1-c1ccc(Cl)cc1` (stereo unspecified), the growth inhibition in assay [1] was 65.2%; in assay [2], 41.7%; in assay [3] it was 85.5% (active); in assay [4], 8.35%; in assay [5], -6.15%; in assay [6], 78.8% (active).

As to `COC1=NC2(C)C(C)=C(c3ccccc3)C1(C)c1ccccc12` (stereo unspecified), the growth inhibition in assay [1] was -12.2%; in assay [2], -4.4%; in assay [3], -14.6%; in assay [4] it was -46.8%; in assay [5], 7.25%; in assay [6], -3.8%.

Take `COc1ccc(CC(C)SC(CC(=O)O)C(=O)O)cc1` (stereo unspecified): the growth inhibition in assay [1] is 3.45%; in assay [2], -1%; in assay [3], 16.4%; in assay [4], -37.9%; in assay [5], 7.95%; in assay [6], -8.2%.

For `CCC(C)NC(=O)/C=C/c1ccccc1` (stereo unspecified), the growth inhibition in assay [1] was 31.9%; in assay [2], 17.1%; in assay [3] it was 14.4%; in assay [4], 12.4%; in assay [5], -1.1%; in assay [6] it was 6.65%.

For the compound `CCCCC#CCC#Cc1ccccc1`, the growth inhibition is -4.3% in assay [1]; 5.25% in assay [2]; 6.85% in assay [3]; 23.2% in assay [4]; -10.9% in assay [5]; 10.1% in assay [6].

Take `OC1c2ccccc2CC12Cc1ccccc1C2` (stereo unspecified): the growth inhibition in assay [1] is 36.1%; in assay [2], 38.5%; in assay [3], 37.3%; in assay [4], 23.5%; in assay [5] it was 26.6%; in assay [6] it was 13.8%.

`O=c1[nH]c2cc(Cl)ccc2nc1/C(=N\O)C(O)c1cccc([N+](=O)[O-])c1` (stereo unspecified): the growth inhibition was 6.7% in assay [1]; -9.55% in assay [2]; -7.75% in assay [3]; 11.9% in assay [4]; -5.1% in assay [5]; -13.2% in assay [6].

Turning to `NC(=O)CC(NC(=O)OCc1ccccc1)C(N)=O` (stereo unspecified), the growth inhibition in assay [1] is 8.6%; in assay [2] it was 8.4%; in assay [3], -11.2%; in assay [4], -12.4%; in assay [5] it was 10.8%; in assay [6] it was -14.6%.

As to `CSc1ncc(CO)c(NC(C)(C)C)n1`, the growth inhibition is 2.65% in assay [1]; 5.7% in assay [2]; 0.55% in assay [3]; -19.8% in assay [4]; -0.75% in assay [5]; 10.5% in assay [6].

With `Cc1cc(C)c(C(CC(=O)O)C(CC(=O)O)c2c(C)cc(C)cc2C)c(C)c1` (stereo unspecified), the growth inhibition was -0.25% in assay [1]; 1.5% in assay [2]; -16.6% in assay [3]; -21.4% in assay [4]; -6.85% in assay [5]; 32.4% in assay [6].

Turning to `CNC(=O)c1ccc(C(=O)NC)cc1`, the growth inhibition in assay [1] was -19.1%; in assay [2], -26.1%; in assay [3] it was -42.9%; in assay [4], 3.95%; in assay [5], -41.9%; in assay [6] it was -1.75%.

Consider `COC(=O)c1ccccc1N(C(=O)c1ccccc1)c1ccccc1C`, for which the growth inhibition in assay [1] was -16.1%; in assay [2], -13.3%; in assay [3], -18.9%; in assay [4], 10.4%; in assay [5] it was -11.3%; in assay [6], -55%.

As for `CN(C)CC1CCC(CN(C)C)C1=NO` (stereo unspecified), the growth inhibition in assay [1] is 13.7%; in assay [2], -2.55%; in assay [3], -4.1%; in assay [4], 7.4%; in assay [5], -1.5%; in assay [6] it was 6.45%.

Regarding `O=[N+]([O-])c1c(Cl)cc(Cl)c([N+](=O)[O-])c1-c1ccccc1`, the growth inhibition was -17.1% in assay [1]; 9.1% in assay [2]; -14.3% in assay [3]; 7.75% in assay [4]; 14.2% in assay [5]; -31.7% in assay [6].
